Test results from PubChem BioAssay AID1851 (National Center for Advancing Translational Sciences (NCATS), 2009).
Where “and” joins values, the source holds several entries; their conditions need not be identical. Equal values may be shown once. Hit rate of the full screen: of about 16,000 compounds, about 5,800 (36%) were called active. Roughly 23% stayed inconclusive and do not appear here. The call rests on the fitted dose curve; in most records, active means well fitted curve in the direction sought with a large enough effect; inconclusive means small, poorly fitted or top-dose-only effect, or effect the other way; inactive means no such curve, though single readings can be large or run the other way. The list shows a part of the results. Where a structure was tested more than once in an assay, its records may differ in their call.
On the % scale 0 is the no-effect control and ±100 the full control effect.

What follows are molecules tested against Cytochrome P450 2C19 (Homo sapiens) (UniProt P33261) (assay: Cytochrome panel assay with activity outcomes). Details: recombinant CYP, pro-luciferin dealkylation, luminescence, p450-cyp2c19; series mostly up to 57.1 µM.
Sequence of Cytochrome P450 2C19 (Homo sapiens) (P33261 whole entry, looked up): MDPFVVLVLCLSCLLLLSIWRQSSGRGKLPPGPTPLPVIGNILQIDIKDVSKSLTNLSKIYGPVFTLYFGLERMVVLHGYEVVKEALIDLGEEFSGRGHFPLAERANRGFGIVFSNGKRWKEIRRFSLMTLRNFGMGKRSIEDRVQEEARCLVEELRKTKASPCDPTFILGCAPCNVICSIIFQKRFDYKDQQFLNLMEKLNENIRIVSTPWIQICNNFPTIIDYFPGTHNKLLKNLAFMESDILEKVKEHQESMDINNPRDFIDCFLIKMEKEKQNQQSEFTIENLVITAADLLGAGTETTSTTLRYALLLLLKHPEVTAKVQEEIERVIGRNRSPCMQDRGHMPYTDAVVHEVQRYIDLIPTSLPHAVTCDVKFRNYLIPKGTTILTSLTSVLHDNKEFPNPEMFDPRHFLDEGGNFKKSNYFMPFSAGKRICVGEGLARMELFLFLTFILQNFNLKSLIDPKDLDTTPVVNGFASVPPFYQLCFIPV
With `C[C@]12CC[C@H](O)C[C@@H]1CC[C@H]1[C@H]2CC[C@]2(C)[C@H](C(=O)CO)CC[C@@H]12` the AC50 was “inactive”. `CC1CN=C(Nc2cccc3ccccc23)S1` (stereo not given) was tested, and the AC50 was 3.98 µM (active). For `CCN(CC)CCn1ncc2c(N)ncnc21`, the activity, negative = inhibition was -2.72% [at 11.4 µM] (inactive). In the case of `CC(=O)[C@]1(O)CC[C@@H]2[C@H]3C[C@@H](C)C4=CC(=O)CC[C@@]4(C)[C@H]3[C@@H](O)C[C@]21C`, the activity, negative = inhibition is reported as -31.5% [at 11.4 µM] (inactive). For `N[C@@H](Cc1ccccc1)P(=O)(O)O`, the activity, negative = inhibition was -2.53% [at 11.4 µM] (inactive). With `COc1ccc2[nH]cc(CCN(C)C)c2c1` the AC50 was “inactive”. In the case of `CC(C)[C@@H]1CN[C@H](C(=O)O)[C@@H]1CC(=O)O`, the AC50 is reported as “inactive”. `CCN1C[C@@]2(COC)[C@H]3[C@@H](OC)[C@H]4C1[C@@]3([C@H](OC)C[C@@H]2O)[C@H]1C[C@@]2(O)[C@@H](OC(=O)c3ccccc3)[C@@H]1[C@@]4(OC(C)=O)[C@H](O)[C@@H]2OC` was tested, and the activity, negative = inhibition was 37.6% [at 25.6 µM] (inactive). `O=C1CCCCCC1C1(O)C(=O)Nc2ccc(Br)cc21` (stereo not given) was tested, and the AC50 was 4.47 µM (active). In the case of `CC(C)C[C@H]1C(=O)N2CCC[C@@H]2[C@]2(O)O[C@](NC(=O)[C@H]3C=C4c5cccc6[nH]c(Br)c(c56)C[C@H]4N(C)C3)(C(C)C)C(=O)N12`, the AC50 is reported as “inactive”. In the case of `Cc1nccc2c1[nH]c1ccccc12`, the AC50 is reported as “inactive”. For `CCN(CC)c1ccc(/C=C2/C(=O)NC(=O)N(CC3CCCO3)C2=O)cc1` (stereo not given), the AC50 was 7.08 µM (active). In the case of `C[N+](C)(C)CCCCCCCCCC[N+](C)(C)C`, the AC50 is reported as “inactive”. With `CCN(CC)CCO[C@H]1CC[C@@]2(C)C(=CC[C@@H]3[C@H]2CC[C@]2(C)C(=O)CC[C@H]32)C1` the AC50 was “inactive”. For `N[C@@H](Cc1cc(Br)c(O)c(Br)c1)C(=O)O`, the activity, negative = inhibition was 11.6% [at 11.4 µM] (inactive). `CN(C)CCOC(=O)COc1ccc(Cl)cc1` was tested, and the AC50 was “inactive”. For `COc1cc2c3cc1Oc1cc(ccc1O)C[C@@H]1c4c(cc(OC)c(O)c4Oc4cccc(c4)C[C@H]3N(C)CC2)CC[N+]1(C)C`, the AC50 was “inactive”. With `C[C@@H]1O[C@H](O[C@H]2C[C@@H](O)[C@@]3(CO)[C@H]4[C@@H](O)C[C@]5(C)[C@@H](C6=CC(=O)OC6)CC[C@]5(O)[C@H]4CC[C@]3(O)C2)[C@@H](O)[C@H](O)[C@@H]1O` the AC50 was “inactive”. With `Cc1cc2c(C(C)C)c(O)c(O)c(C=O)c2c(O)c1-c1c(C)cc2c(C(C)C)c(O)c(O)c(C=O)c2c1O` the AC50 was “inactive”. In the case of `N#C/C(=C\c1ccc(O)c(O)c1)C(=O)NCCCNC(=O)/C(C#N)=C/c1ccc(O)c(O)c1`, the AC50 is reported as “inactive”. In the case of `CCOC(=O)c1ncn2c1[C@H]1CCCN1C(=O)c1cc(OC)ccc1-2`, the AC50 is reported as “inactive”. With `C[C@H](Br)C(=O)c1ccc2cc(Br)c3ccccc3c2c1` the activity, negative = inhibition was -42.1% [at 11.4 µM] (inactive). For `C[N+]1(C)[C@@H]2CC[C@H]1CC(OC(=O)[C@@H](CO)c1ccccc1)C2` (stereo not given in full), the AC50 was “inactive”. `CN1CCN(c2ccc3ccccc3n2)CC1` was tested, and the AC50 was “inactive”. For `CN1CCN(c2cc(N3CCCC3)c([N+](=O)[O-])cc2F)CC1`, the AC50 was 7.94 µM (active). `O=C(O)[C@@H]1C[C@H]1[C@@H](NP(=O)(c1ccccc1)c1ccccc1)c1ccccc1` was tested, and the AC50 was “inactive”. For `C[C@@H]1O[C@H]1P(=O)(O)O`, the AC50 was “inactive”. For `CN1CCc2cc(O)cc3c2[C@H]1Cc1ccc(O)c(O)c1-3`, the AC50 was “inactive”. In the case of `CC(C)n1cnc2c(C(=O)N[C@H]3CN4CCC3CC4)cc(Cl)cc21`, the AC50 is reported as 1 µM (active). With `CS(=N)(=O)CC[C@@H](N)C(=O)O` (stereo not given in full) the AC50 was “inactive”. In the case of `C[N+]1(C)[C@@H]2CC[C@H]1CC(OC(=O)c1c[nH]c3ccccc13)C2` (stereo not given in full), the AC50 is reported as “inactive”. In the case of `CCNC(C)(C)[C@@H](SS)c1ccc(Br)cc1`, the activity, negative = inhibition is reported as -70.9% [at 11.4 µM] (inactive). With `CC(=NCc1ccco1)c1c(O)n(-c2ccccc2)c(=O)[nH]c1=O` the AC50 was 10 µM (active). With `CCCC[N+]1(C)[C@@H]2CC(OC(=O)[C@@H](CO)c3ccccc3)C[C@H]1[C@H]1O[C@H]12` (stereo not given in full) the AC50 was “inactive”. With `NC(=O)CN1CCCC1=O` the AC50 was “inactive”. For `Oc1cccc2cccnc12`, the activity, negative = inhibition was 31.2% [at 11.4 µM] (inactive). In the case of `C=CCn1c(O)c(C(C)=NCCCN2CCOCC2)c(=O)[nH]c1=O`, the AC50 is reported as “inactive”. With `C[C@H](N)Cc1c[nH]c2ccc(O)cc12` the AC50 was “inactive”. `CCCN1CC[C@@H]2c3cc(O)ccc3CC[C@H]21` was tested, and the AC50 was “inactive”. With `O=C1Nc2ccc(I)cc2/C1=C/c1cc(Br)c(O)c(Br)c1` the AC50 was “inactive”. In the case of `Cc1c2ccncc2c(C)c2c1[nH]c1ccccc12`, the AC50 is reported as 3.16 µM (active). With `C[C@@]12CC[C@@H]3c4ccc(O)cc4CC[C@H]3[C@H]1CC[C@H]2O` the AC50 was “inactive”. With `NS(=O)(=O)c1cc([C@@]2(O)NC(=O)c3ccccc32)ccc1Cl` the AC50 was “inactive”. `COc1ccc(CCNc2cc(-c3ccccc3)nc3ncnn23)cc1` was tested, and the AC50 was 11.2 µM (active). With `Cc1ccc(S(=O)(=O)O[C@H]2CN3CCC2CC3)cc1` the activity, negative = inhibition was 21.1% [at 11.4 µM] (inactive). With `C=CCN1CCc2cccc3c2[C@@H]1Cc1ccc(O)c(O)c1-3` the AC50 was “inactive”. `S=P(C1CCCCC1)(C1CCCCC1)[C@H](c1cccnc1)N1CCCC1` was tested, and the AC50 was 1.26 µM (active). With `COc1ccc(Cl)cc1NC(=O)NCCCl` the AC50 was 20 µM (active). With `O=c1cc(-c2ccc(O)cc2)oc2c([C@H]3O[C@@H](CO)[C@@H](O)[C@@H](O)[C@@H]3O)c(O)cc(O)c12` the AC50 was “inactive”. With `CCCN1CCC[C@@H]2Cc3[nH]ncc3C[C@H]21` the AC50 was “inactive”. For `CCCCn1c(O)c(C(CC)=Nc2ccc(OC)cc2OC)c(=O)[nH]c1=O`, the AC50 was 15.8 µM (active). For `Cc1cc(C)c(-n2c(O)c(C=NCCN3CCOCC3)c(=O)[nH]c2=O)c(C)c1`, the AC50 was “inactive”. In the case of `O=C(Cn1ncc2ccsc2c1=O)N1CCC2(CC1)OCCO2`, the AC50 is reported as 22.4 µM (active). For `CCCN(CCC)[C@H]1CCc2c(F)ccc(O)c2C1`, the AC50 was “inactive”. `O=C(c1ccccc1)[C@H]1[C@H](c2ccccc2[N+](=O)[O-])N1C1CCCCC1` (stereo not given in full) was tested, and the activity, negative = inhibition was -82.8% [at 11.4 µM] (inactive). With `COCCNC(=S)NC1CC2CCCC(C1)N2Cc1cccs1` (stereo not given) the AC50 was “inactive”. `C[N+]1(C)C2CC(OC(=O)C(CO)c3ccccc3)CC1[C@@H]1O[C@H]21` (stereo not given in full) was tested, and the AC50 was “inactive”. For `O=C1c2cc([N+](=O)[O-])ccc2-c2ccc3c4ccc5c6c(ccc(c7ccc1c2c73)c64)C(=O)c1cc([N+](=O)[O-])ccc1-5`, the activity, negative = inhibition was -4.82% [at 11.4 µM] (inactive). With `CN1[C@@H]2CC[C@H]1CC(O)C2` (stereo not given in full) the AC50 was “inactive”. With `c1ccc(CN2CCC3(CCc4ccccc43)CC2)cc1` the AC50 was 2.51 µM (active). `C[C@]12N[C@H](Cc3ccccc31)c1ccccc12` was tested, and the AC50 was “inactive”. `CN(C)Cc1c[nH]c2ccccc12` was tested, and the AC50 was “inactive”. For `CC1=NN(c2ccc(S(=O)(=O)O)cc2C)C(=[OH+])[C@H]1N=Nc1cc(S(=O)(=O)O)ccc1C(=O)O.O.[Cr]`, the activity, negative = inhibition was 33.2% [at 11.4 µM] (inactive). `Oc1ccc([C@H](O)[C@@H]2CCCCN2)cc1O` was tested, and the activity, negative = inhibition was 10% [at 11.4 µM] (inactive). With `CC(=NCCN1CCOCC1)c1c(O)n(Cc2ccccc2)c(=O)[nH]c1=O` the AC50 was “inactive”. With `COc1ccc(C2NCc3ccc4c(c3-n3cccc32)OCO4)cc1OC` (stereo not given) the AC50 was 3.16 µM (active). For `Nc1ccccc1O.O.O=C(O)[C@H]1[O][Sb][O][C@H]1C(=O)O`, the activity, negative = inhibition was 16.1% [at 11.4 µM] (inactive). For `CCC[C@@](C)(COC(N)=O)COC(=O)NC(C)C`, the AC50 was “inactive”. With `COc1cc2c(cc1OC)[C@]13CC[N@+]4(C)CC5=CCO[C@H]6CC(=O)N2[C@@H]1[C@@H]6[C@@H]5C[C@]34O` the activity, negative = inhibition was -1.84% [at 11.4 µM] (inactive). With `CCCCn1c(O)c(C(CC)=NCc2ccc(F)cc2)c(=O)[nH]c1=O` the AC50 was 7.08 µM (active). With `CCCCCCCCCOc1ccc2[nH]cc(CCN)c2c1` the AC50 was 10 µM (active). In the case of `Fc1ccc(C(OCCN2CCN(C/C=C\c3ccccc3)CC2)c2ccc(F)cc2)cc1`, the AC50 is reported as 7.94 µM (active). In the case of `CS(=O)(=O)N1CCCC(C(=O)N2CCC3(CC2)OCCO3)C1` (stereo not given), the AC50 is reported as 10 µM (active). With `OC(c1ccccc1)(c1ccccc1)C1CCNCC1` the AC50 was “inactive”. With `C[C@H](N)Cc1c[nH]c2ccc(OCc3cccs3)cc12` the AC50 was “inactive”. With `CC[C@@](O)(C(=O)O)c1cc2n(c(=O)c1CO)Cc1cc3ccccc3nc1-2` the activity, negative = inhibition was 16.3% [at 11.4 µM] (inactive). For `N#CC(C#N)=Cc1cc(O)c(O)c(O)c1`, the AC50 was “inactive”. `N#Cc1ccc(CN2CC[C@@]3(CCCNC3)C2)cc1` was tested, and the AC50 was “inactive”. With `C[N+](C)(C)CCCCCC[N+](C)(C)C` the AC50 was “inactive”. For `c1cncc(CNCCN2CCNCC2)c1`, the activity, negative = inhibition was 7.54% [at 11.4 µM] (inactive). `C/C=C1\C[N@@+]2(C)CC[C@@]34C(=C(C=O)[C@H]1C[C@H]32)Nc1ccccc14` was tested, and the AC50 was “inactive”. For `C[C@@]12CCC(=O)C=C1C=C[C@H]1[C@H]3CC[C@](O)(CCC(=O)O)[C@]3(C)CC[C@@H]12`, the AC50 was “inactive”. For `CCCN1CCC[C@@H]2Cc3nc(N)ncc3C[C@H]21`, the AC50 was “inactive”. With `Cc1cc(OCc2ccc([N+](=O)[O-])cc2)c2c3c(c(=O)oc2c1)CCCC3` the AC50 was 0.708 µM (active). `COC(=O)C1=CCCN(C)C1` was tested, and the AC50 was “inactive”. With `CNC(=O)OCC[N+](C)(C)C` the AC50 was “inactive”. `CC(=Nc1c(C)n(C)n(-c2ccccc2)c1=O)c1c(O)n(Cc2ccccc2)c(=O)[nH]c1=O` was tested, and the AC50 was “inactive”. In the case of `COc1ccc2c(c1OC)CN1CCc3cc4c(cc3[C@H]1C2)OCO4`, the AC50 is reported as 1.26 µM (active). `CC[C@@]1(c2ccc(N)cc2)CCC(=O)NC1=O` was tested, and the AC50 was “inactive”. For `CN(C)CS/C(N)=N/[C@H](O)C(Cl)(Cl)Cl`, the activity, negative = inhibition was -3.05% [at 11.4 µM] (inactive). `S=C(S)N1CCCC1` was tested, and the AC50 was 3.98 µM (active). With `Cc1o[nH]c(=O)c1C[C@H](N)C(=O)O` the AC50 was “inactive and 2.51 µM (active)”. In the case of `COc1ccc(C(=O)c2c(C)n(CCN3CCOCC3)c3cc(I)ccc23)cc1`, the AC50 is reported as “inactive”. In the case of `N[C@H](CCCCCP(=O)(O)O)C(=O)O`, the AC50 is reported as “inactive”. `O=C(O)C(C(=O)O)P(=S)(S)c1ccccc1` (stereo not given) was tested, and the activity, negative = inhibition was 23.5% [at 11.4 µM] (inactive).
